From ChEMBL document CHEMBL1961873, “Compounds: GSK PKIS; Assays: Nanosyn kinase panel” (2012) come the findings set out here.

In experiment [1] the target is Sphingosine kinase 1 (Homo sapiens) (UniProt Q9NYA1). Conditions: at 1 µM.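 Note: mean SPHK1 inhibition value reported from the GSK PKIS kinase panel screen.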
Experiment [2] concerns the target T1, Sphingosine kinase 2 (Homo sapiens) (UniProt Q9NRA0).
T1 sequence (whole entry): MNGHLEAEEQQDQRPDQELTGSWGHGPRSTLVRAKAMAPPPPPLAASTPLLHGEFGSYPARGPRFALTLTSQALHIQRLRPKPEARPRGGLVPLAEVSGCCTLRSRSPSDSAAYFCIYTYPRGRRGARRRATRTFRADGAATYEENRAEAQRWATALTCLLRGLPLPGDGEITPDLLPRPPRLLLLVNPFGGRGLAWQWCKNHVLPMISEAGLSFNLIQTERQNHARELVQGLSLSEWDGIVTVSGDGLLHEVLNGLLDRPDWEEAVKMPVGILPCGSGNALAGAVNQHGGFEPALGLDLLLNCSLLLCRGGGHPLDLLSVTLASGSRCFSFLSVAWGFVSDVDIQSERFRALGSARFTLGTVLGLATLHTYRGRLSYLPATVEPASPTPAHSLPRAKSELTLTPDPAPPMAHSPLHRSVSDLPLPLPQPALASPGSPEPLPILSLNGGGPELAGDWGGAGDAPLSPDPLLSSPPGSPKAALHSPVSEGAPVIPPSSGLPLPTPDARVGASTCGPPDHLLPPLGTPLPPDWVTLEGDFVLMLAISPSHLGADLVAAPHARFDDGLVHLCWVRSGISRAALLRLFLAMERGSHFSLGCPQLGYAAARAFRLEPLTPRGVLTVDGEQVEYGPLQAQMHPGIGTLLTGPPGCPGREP
The following applies: at 0.1 µM.

The target in experiment [3] is T1, Sphingosine kinase 2 (Homo sapiens). The following applies: at 1 µM.
Experiment [4] addresses Casein kinase II subunit alpha (Homo sapiens) (UniProt P68400). Conditions: at 0.1 µM.
Experiment [5] shares this target. The following applies: at 1 µM.
For experiment [6], the target named is T2, Inhibitor of nuclear factor kappa-B kinase subunit alpha (Homo sapiens) (UniProt O15111).
T2 sequence (whole entry): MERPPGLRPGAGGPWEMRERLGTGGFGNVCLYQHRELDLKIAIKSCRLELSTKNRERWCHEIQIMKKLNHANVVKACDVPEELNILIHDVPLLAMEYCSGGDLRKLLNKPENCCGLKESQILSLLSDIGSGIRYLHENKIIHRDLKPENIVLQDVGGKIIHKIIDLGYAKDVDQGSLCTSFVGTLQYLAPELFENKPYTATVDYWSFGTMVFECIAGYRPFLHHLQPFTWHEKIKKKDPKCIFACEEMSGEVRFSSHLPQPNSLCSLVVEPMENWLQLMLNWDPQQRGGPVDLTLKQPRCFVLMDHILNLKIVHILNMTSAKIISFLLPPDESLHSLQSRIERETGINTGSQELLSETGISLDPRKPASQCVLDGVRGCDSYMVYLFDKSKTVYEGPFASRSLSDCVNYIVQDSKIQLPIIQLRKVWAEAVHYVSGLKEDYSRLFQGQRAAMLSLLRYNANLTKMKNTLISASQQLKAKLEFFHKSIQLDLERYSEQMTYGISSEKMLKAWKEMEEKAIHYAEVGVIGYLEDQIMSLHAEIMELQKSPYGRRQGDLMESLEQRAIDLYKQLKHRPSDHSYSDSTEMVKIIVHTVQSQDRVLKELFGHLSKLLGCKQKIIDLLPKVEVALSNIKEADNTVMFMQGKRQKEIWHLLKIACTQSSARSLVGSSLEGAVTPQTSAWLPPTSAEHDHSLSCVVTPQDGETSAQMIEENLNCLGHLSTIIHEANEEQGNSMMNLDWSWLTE
Conditions: at 0.1 µM.

In experiment [7] the target is T2, Inhibitor of nuclear factor kappa-B kinase subunit alpha (Homo sapiens). The following applies: at 1 µM.
The target in experiment [8] is T3, Inhibitor of nuclear factor kappa-B kinase subunit beta (Homo sapiens) (UniProt O14920).
T3 sequence (whole entry): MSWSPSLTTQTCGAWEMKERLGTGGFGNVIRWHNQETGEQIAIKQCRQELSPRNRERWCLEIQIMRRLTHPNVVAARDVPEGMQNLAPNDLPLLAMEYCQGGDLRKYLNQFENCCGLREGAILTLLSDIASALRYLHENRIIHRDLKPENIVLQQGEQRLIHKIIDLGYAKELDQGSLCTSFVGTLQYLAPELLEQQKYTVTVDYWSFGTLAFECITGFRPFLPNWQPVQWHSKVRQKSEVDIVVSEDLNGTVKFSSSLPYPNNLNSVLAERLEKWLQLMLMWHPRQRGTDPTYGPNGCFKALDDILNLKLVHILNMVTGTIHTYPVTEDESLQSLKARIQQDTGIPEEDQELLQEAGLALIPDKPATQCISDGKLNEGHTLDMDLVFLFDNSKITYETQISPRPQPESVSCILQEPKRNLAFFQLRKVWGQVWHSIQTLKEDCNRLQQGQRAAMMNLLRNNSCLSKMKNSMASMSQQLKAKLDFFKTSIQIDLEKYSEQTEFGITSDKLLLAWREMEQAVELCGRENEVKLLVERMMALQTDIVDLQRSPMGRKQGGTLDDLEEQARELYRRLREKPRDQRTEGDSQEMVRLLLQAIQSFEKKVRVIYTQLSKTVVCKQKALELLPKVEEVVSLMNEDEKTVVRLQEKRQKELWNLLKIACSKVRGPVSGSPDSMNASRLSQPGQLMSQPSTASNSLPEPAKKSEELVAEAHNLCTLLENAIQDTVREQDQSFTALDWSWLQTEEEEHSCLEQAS
The following applies: at 0.1 µM.

For experiment [9], the target named is T3, Inhibitor of nuclear factor kappa-B kinase subunit beta (Homo sapiens). The following applies: at 1 µM.
Experiment [10] has as its target T4, Inhibitor of nuclear factor kappa-B kinase subunit epsilon (Homo sapiens) (UniProt Q14164).
T4 sequence (whole entry): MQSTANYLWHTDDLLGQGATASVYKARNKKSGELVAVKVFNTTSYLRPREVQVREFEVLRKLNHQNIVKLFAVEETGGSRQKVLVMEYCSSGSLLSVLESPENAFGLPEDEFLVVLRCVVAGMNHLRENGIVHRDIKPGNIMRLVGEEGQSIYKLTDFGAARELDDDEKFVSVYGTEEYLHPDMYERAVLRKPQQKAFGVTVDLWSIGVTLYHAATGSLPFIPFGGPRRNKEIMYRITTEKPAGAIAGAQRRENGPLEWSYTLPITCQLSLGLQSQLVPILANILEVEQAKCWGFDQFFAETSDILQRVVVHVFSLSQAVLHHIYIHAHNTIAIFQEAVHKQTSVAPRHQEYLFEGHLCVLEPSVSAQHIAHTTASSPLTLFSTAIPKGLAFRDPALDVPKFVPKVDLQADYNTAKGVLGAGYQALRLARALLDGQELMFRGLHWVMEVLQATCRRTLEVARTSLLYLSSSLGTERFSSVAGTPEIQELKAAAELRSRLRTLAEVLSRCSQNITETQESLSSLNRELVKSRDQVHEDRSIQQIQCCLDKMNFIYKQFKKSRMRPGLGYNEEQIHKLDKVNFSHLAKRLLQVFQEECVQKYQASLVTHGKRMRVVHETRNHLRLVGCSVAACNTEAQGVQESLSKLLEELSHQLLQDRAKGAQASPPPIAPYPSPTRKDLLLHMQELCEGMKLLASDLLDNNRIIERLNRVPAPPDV
Conditions: at 0.1 µM.

Experiment [11] has as its target T4, Inhibitor of nuclear factor kappa-B kinase subunit epsilon (Homo sapiens). Conditions: at 1 µM.
The target of experiment [12] is T5, Serine/threonine-protein kinase Nek1 (Homo sapiens) (UniProt Q96PY6).
T5 sequence (whole entry): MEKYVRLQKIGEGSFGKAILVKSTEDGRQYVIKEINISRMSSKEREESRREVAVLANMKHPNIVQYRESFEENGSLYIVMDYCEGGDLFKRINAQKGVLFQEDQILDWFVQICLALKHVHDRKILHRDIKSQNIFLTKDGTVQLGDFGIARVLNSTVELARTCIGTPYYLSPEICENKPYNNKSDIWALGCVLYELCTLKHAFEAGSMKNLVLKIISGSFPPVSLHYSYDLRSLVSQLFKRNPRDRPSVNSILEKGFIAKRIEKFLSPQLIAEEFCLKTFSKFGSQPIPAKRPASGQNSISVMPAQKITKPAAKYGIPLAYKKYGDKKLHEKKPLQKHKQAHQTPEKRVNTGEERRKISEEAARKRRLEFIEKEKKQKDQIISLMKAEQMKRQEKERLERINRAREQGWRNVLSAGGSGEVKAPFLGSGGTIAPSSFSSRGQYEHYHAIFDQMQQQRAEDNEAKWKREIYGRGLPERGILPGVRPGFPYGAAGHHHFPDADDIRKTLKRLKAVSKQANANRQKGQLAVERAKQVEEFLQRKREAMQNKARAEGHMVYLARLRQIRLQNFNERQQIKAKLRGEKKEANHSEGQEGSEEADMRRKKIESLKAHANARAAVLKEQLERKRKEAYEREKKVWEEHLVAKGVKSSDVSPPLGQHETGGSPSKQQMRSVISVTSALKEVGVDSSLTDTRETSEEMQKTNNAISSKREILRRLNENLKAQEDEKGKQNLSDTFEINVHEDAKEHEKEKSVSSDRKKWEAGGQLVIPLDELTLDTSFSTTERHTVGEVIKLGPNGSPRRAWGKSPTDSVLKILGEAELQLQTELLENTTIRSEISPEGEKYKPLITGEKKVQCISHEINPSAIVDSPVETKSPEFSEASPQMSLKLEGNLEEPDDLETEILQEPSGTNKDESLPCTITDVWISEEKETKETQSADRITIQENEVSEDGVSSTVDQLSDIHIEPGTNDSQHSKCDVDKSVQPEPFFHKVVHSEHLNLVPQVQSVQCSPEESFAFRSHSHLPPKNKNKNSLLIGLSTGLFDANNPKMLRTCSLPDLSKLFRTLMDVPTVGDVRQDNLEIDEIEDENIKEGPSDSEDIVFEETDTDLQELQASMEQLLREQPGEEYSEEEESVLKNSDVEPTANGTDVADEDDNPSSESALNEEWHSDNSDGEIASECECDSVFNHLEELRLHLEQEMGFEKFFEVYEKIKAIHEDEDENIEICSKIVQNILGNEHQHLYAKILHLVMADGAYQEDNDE
The following applies: at 0.1 µM.

The target of experiment [13] is T5, Serine/threonine-protein kinase Nek1 (Homo sapiens). The following applies: at 1 µM.
The target of experiment [14] is T6, Serine/threonine-protein kinase Nek2 (Homo sapiens) (UniProt P51955).
T6 sequence (whole entry): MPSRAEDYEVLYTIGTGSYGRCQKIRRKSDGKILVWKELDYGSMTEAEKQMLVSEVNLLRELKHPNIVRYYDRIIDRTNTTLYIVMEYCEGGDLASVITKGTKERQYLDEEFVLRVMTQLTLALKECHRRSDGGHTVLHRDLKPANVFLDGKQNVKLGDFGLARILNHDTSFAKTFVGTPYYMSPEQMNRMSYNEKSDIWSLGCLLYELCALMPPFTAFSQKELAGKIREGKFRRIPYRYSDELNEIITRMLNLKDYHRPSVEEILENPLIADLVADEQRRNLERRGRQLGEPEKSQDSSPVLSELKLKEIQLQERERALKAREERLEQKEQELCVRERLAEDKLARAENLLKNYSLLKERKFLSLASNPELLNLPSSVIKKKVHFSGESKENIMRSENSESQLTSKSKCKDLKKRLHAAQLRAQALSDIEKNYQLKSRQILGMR
The following applies: at 0.1 µM.

The target in experiment [15] is T6, Serine/threonine-protein kinase Nek2 (Homo sapiens). The following applies: at 1 µM.
Experiment [16] has as its target Serine/threonine-protein kinase Nek6 (Homo sapiens) (UniProt Q9HC98). Conditions: at 0.1 µM.
The target is the same in experiment [17]. The following applies: at 1 µM.
Experiment [18] has as its target Serine/threonine-protein kinase Nek7 (Homo sapiens) (UniProt Q8TDX7). Conditions: at 0.1 µM.
For experiment [19] the target is unchanged. The following applies: at 1 µM.
The target of experiment [20] is T7, Serine/threonine-protein kinase Nek9 (Homo sapiens) (UniProt Q8TD19).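 Note: reported value is the mean percent inhibition of NEK9.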
T7 sequence (whole entry): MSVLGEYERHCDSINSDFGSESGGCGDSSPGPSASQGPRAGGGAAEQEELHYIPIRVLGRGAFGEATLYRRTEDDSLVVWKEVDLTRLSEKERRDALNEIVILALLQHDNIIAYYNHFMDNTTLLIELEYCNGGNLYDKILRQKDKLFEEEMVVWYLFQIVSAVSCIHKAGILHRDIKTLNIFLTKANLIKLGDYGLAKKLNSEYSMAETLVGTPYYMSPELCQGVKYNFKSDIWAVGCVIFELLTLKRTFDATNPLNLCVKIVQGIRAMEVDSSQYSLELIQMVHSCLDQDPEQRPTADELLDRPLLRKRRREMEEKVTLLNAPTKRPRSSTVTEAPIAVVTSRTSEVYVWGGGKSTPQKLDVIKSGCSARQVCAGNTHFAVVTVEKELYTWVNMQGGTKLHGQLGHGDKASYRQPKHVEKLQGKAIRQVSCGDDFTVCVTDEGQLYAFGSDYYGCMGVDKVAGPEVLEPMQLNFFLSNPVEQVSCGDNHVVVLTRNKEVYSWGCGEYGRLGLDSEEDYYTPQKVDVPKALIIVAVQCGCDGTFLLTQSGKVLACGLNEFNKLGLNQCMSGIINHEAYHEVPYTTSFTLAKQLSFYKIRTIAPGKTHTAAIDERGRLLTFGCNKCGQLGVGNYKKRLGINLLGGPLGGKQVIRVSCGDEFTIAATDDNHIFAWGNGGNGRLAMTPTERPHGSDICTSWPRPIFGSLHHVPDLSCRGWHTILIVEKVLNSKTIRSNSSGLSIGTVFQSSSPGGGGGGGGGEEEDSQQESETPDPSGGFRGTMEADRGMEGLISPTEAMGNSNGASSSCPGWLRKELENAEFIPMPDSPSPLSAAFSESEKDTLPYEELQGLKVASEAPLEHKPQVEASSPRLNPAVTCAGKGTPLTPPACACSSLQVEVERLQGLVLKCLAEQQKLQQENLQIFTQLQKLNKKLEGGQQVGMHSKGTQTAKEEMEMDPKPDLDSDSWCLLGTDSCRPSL
Conditions: at 0.1 µM.

Sequence of Serine/threonine-protein kinase Nek7 (Homo sapiens) (Q8TDX7 whole entry, looked up): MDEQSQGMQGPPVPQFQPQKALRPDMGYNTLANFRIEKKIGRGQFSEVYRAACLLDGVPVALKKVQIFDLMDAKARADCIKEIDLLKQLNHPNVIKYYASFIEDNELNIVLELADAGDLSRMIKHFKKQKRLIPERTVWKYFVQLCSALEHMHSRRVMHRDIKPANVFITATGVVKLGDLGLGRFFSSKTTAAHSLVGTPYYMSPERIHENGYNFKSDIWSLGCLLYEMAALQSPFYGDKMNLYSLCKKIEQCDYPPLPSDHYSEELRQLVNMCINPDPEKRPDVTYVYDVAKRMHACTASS
Sequence of Casein kinase II subunit alpha (Homo sapiens) (P68400 whole entry, looked up): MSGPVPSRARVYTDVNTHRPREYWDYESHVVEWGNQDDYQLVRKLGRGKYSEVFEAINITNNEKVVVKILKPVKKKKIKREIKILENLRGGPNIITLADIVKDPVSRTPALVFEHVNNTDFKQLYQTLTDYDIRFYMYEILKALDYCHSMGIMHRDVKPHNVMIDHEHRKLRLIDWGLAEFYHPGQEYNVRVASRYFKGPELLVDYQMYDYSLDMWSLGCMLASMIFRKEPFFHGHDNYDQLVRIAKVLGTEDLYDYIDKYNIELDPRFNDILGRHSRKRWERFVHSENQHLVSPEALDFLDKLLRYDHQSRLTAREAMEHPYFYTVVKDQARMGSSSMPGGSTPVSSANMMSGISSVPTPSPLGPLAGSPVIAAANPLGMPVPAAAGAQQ
Sequence of Serine/threonine-protein kinase Nek6 (Homo sapiens) (Q9HC98 whole entry): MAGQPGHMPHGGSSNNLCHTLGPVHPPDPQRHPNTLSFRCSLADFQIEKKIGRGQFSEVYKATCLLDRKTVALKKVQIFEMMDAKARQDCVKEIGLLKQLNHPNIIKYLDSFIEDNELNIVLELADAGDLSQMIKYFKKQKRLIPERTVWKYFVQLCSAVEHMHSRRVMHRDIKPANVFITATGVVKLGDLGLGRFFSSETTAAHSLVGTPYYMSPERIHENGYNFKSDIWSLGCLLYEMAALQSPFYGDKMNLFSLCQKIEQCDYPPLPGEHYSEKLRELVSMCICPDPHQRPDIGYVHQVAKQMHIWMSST
Sequence of Sphingosine kinase 1 (Homo sapiens) (Q9NYA1 whole entry): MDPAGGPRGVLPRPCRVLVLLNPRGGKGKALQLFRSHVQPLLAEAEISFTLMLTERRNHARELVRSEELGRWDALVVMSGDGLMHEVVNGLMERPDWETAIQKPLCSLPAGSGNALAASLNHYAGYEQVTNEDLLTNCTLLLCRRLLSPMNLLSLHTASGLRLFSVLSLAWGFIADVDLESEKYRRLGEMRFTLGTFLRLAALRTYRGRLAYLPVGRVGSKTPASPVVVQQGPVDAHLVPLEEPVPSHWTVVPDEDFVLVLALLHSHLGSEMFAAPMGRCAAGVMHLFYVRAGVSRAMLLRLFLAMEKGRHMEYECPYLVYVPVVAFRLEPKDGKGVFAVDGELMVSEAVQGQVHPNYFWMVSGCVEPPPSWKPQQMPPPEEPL

Regarding `O=C1NC(=O)C(c2cccc(Cl)c2)=C1Nc1ccc(Cl)c(C(=O)O)c1`, the inhibition is 2.31% in experiment [1]; -0.06% in experiment [2]; 0.61% in experiment [3]; 2.24% in experiment [4]; 7.88% in experiment [5]; 2.51% in [6]. Besides, the inhibition in experiment [7] is -0.25%; in [8] it was 3.73%; in experiment [9] it was 4.76%; in experiment [10], 6.56%; in experiment [11], 6.69%; in [12], 2.39%. Further, the inhibition stood at 1.69% in [13]; 3.91% in experiment [14]; 3.63% in experiment [15]; 2.53% in experiment [16]; 5.19% in experiment [17]; 2.65% in experiment [18]. The inhibition in experiment [19] was 1.25%; in experiment [20] it was -5.63%.
